The supplement of paper PMC9446081
± gives the standard deviation of the averaged measurements.

target: MurC (UniProt C4ZRI6); assay: relative enzymatic activity vs untreated control (fraction); higher = less inhibition; details: 100 µM; incubation time: 2 h at 37 C
Experimental: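 In vitro enzymatic inhibition assays (ProFoldin kits) for 12 purified essential E. coli enzymes or complexes, each treated with 218 active antibacterial compounds at 100 µM for 2 h at 37°C. Read-outs were fluorescence or absorbance (phosphate detection, dye binding), converted to activity via standard curves and expressed relative to untreated DMSO controls.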

Chain of MurC (C4ZRI6 whole entry, looked up): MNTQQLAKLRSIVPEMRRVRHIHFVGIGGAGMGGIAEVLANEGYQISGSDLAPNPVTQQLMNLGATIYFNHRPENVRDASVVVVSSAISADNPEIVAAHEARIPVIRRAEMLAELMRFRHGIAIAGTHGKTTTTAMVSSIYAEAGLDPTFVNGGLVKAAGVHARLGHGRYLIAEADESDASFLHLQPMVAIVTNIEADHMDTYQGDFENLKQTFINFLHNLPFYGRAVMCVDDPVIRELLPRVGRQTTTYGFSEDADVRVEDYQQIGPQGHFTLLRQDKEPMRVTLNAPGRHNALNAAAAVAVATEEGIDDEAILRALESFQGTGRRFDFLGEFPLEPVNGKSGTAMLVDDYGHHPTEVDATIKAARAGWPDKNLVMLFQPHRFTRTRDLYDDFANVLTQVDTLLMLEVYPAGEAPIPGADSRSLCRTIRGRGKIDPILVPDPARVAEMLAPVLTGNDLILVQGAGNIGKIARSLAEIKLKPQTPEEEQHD

Row | Compound | relative enzymatic activity
1 | COc1ccc2c(c1OC)C(=O)OC2C1c2c(cc3c(c2OC)OCO3)CCN1C.Cl (stereo not given) | 1.45 ± 0.16
2 | COc1c(N2CCNC(C)C2)c(F)cc2c(=O)c(C(=O)O)cn(C3CC3)c12 (stereo not given) | 1 ± 0.027
3 | N[C@@H]1[C@H]2CN(c3nc4c(cc3F)c(=O)c(C(=O)O)cn4-c3ccc(F)cc3F)C[C@@H]12 | 0.885 ± 0.015
4 | CN(C)[C@@H]1C(=O)[C@@H](C(N)=O)C(=O)[C@@]2(O)C(=O)[C@@H]3C(=O)c4c(O)c(NC(=O)CN5CCCC5)cc(F)c4C[C@H]3C[C@@H]12 | 1.01 ± 0.063
5 | CN(C)c1ccc(O)c2c1C[C@H]1C[C@H]3[C@H](N(C)C)C(=O)C(C(N)=O)=C(O)[C@@]3(O)C(=O)[C@H]1C2=O | 0.99 ± 0.069
6 | Cc1ccc(S(=O)(=O)O)cc1.NC1CCN(c2nc3c(cc2F)c(=O)c(C(=O)O)cn3-c2ccc(F)cc2F)C1.O (stereo not given) | 0.988 ± 0.17
7 | CON=C(C(=O)NC1C(=O)N2C(C(=O)[O-])=C(COC(C)=O)CSC12)c1csc(N)n1.[Na+] (stereo not given) | 0.961 ± 0.082
8 | CN(C)c1ccc(O)c2c1C[C@@H]1C[C@@H]3[C@@H](N(C)C)C(=O)C(C(N)=O)=C(O)[C@]3(O)C(=O)[C@H]1C2=O | 1.17 ± 0.024
9 | NC(=O)N/N=C/c1ccc([N+](=O)[O-])o1 | 1.08 ± 0.033
10 | Nc1nc(/C(=N/O)C(=O)N[C@@H]2C(=O)N3C(C(=O)O)=C(/C=C4\CCN([C@@H]5CCNC5)C4=O)CS[C@H]23)ns1 | 0.717 ± 0.24
11 | CN1CCN(c2c(F)cc3c(=O)c(C(=O)O)cn4c3c2SCC4)CC1 | 0.895 ± 0.076
12 | COC1C=COC2(C)Oc3c(C)c(O)c4c(O)c(c5c(nc6cc(C)ccn65)c4c3C2=O)NC(=O)C(C)=CC=CC(C)C(O)C(C)C(O)C(C)C(OC(C)=O)C1C (stereo not given) | 0.715 ± 0.08
13 | CCn1cc(C(=O)O)c(=O)c2cc(F)c(N3CCNC(C)C3)c(F)c21.Cl (stereo not given) | 0.984 ± 0.05
14 | CC(C)(ON=C(C(=O)NC1C(=O)N2C(C(=O)[O-])=C(C[n+]3ccccc3)CSC12)c1csc(N)n1)C(=O)O (stereo not given) | 0.704 ± 0.14
15 | CC(C)CCCC(=O)N[C@@H](CCNCS(=O)(=O)O)C(=O)N[C@H](C(=O)N[C@@H](CCNCS(=O)(=O)O)C(=O)N[C@H]1CCNC(=O)[C@H]([C@@H](C)O)NC(=O)[C@H](CCNCS(=O)(=O)O)NC(=O)[C@H](CCNCS(=O)(=O)O)NC(=O)[C@H](CC(C)C)NC(=O)[C@H](CC(C)C)NC(=O)[C@H](CCNCS(=O)(=O)O)NC1=O)[C@@H](C)O | 1.16 ± 0.21
16 | CON=C(C(=O)NC1C(=O)N2C(C(=O)[O-])=C(COC(N)=O)CSC12)c1ccco1.[Na+] (stereo not given) | 1.33 ± 0.083
17 | N[C@H]1CCN(c2nc3c(cc2F)c(=O)c(C(=O)O)cn3-c2ccc(F)cc2F)C1 | 0.934 ± 0.034
18 | CC(C)(O/N=C(\C(=O)N[C@@H]1C(=O)N2C(C(=O)O)=C(C[N+]3(CCNC(=O)c4ccc(O)c(O)c4Cl)CCCC3)CS[C@H]12)c1csc(N)n1)C(=O)O | 0.83 ± 0.29
19 | O=c1[nH]c(=O)n([C@@H]2C[C@@H](O)[C@@H](CO)O2)cc1F | 1.02 ± 0.035
20 | CON=C(C(=O)NC1C(=O)N2C(C(=O)[O-])=C(CSc3nc(=O)c([O-])nn3C)CSC12)c1csc(N)n1.O.O.O.[Na+].[Na+] (stereo not given) | 1.041 ± 0.0071

Row | Compound | relative enzymatic activity
21 | Cn1sccc1=O | 0.969 ± 0.062
22 | CO/N=C(\C(=O)N[C@@H]1C(=O)N2C(C(=O)O)=C(CSc3nnnn3C)CS[C@H]12)c1csc(N)n1 | 1.05 ± 0.082
23 | N[C@@H]1CC[C@@H](c2ccc(Cl)c(Cl)c2)c2ccccc21 | 0.806 ± 0.12
24 | COC1(NC(=O)CSCC#N)C(=O)N2C(C(=O)[O-])=C(CSc3nnnn3C)CSC21.[Na+] (stereo not given) | 1.59 ± 0.09
25 | NC(=O)[C@@H]1CC[C@@H]2CN1C(=O)N2OS(=O)(=O)O | 1.04 ± 0.022
26 | CN1CCN(c2c(F)cc3c(=O)c(C(=O)O)cn4c3c2OCN4C)CC1 | 0.954 ± 0.1
27 | O=C1CN(/N=C/c2ccc([N+](=O)[O-])o2)C(=O)N1 | 1.33 ± 0.34
28 | CCCC[P+](CCCC)(CCCC)Cc1ccc(NC(=O)[C@@H](Cc2ccc3ccccc3c2)N=C(NC2CCCCC2)NC2CCCCC2)cc1 | 0.817 ± 0.36
29 | Oc1c(Cl)cc(Cl)c(Cl)c1Cc1c(O)c(Cl)cc(Cl)c1Cl | 3.59 ± 0.79
30 | CC1CN(c2c(F)c(F)c3c(=O)c(C(=O)O)cn(C4CC4)c3c2F)CC(C)N1 (stereo not given) | 0.891 ± 0.082
31 | NC[C@H]1O[C@H](O[C@H]2[C@H](O)[C@@H](O[C@H]3O[C@H](CO)[C@@H](O)[C@H](N)[C@H]3O)[C@H](N)C[C@@H]2N)[C@H](N)C[C@@H]1O | 0.918 ± 0.078
32 | CN(C)[C@@H]1C(=O)[C@@H](C(N)=O)C(=O)[C@@]2(O)C(=O)[C@H]3C(=O)c4c(O)ccc(Cl)c4[C@@H](O)[C@H]3C[C@@H]12 | 1.009 ± 0.01
33 | COC1(NC(=O)Cc2cccs2)C(=O)N2C(C(=O)[O-])=C(COC(N)=O)CSC21.[Na+] (stereo not given) | 1.15 ± 0.057
34 | NCc1ccccc1CC(=O)NC1C(=O)N2C(C(=O)O)=C(CSc3nnnn3CC(=O)O)CSC12 (stereo not given) | 1.05 ± 0.17
35 | CCn1cc(C(=O)O)c(=O)c2cc(F)c(N3CCN(C)CC3)cc21.CS(=O)(=O)O | 1.02 ± 0.013
36 | CC(O)C1C(=O)N2C(C(=O)O)=C(SC3CNC(C(=O)N(C)C)C3)C(C)C12 (stereo not given) | 0.359 ± 0.25
37 | CCOC(=O)OC(C)OC(=O)C1N2C(=O)C(NC(=O)C(N)c3ccccc3)C2SC1(C)C.Cl (stereo not given) | 1.01 ± 0.035
38 | COC(=O)N/N=C/c1c[n+]([O-])c2ccccc2[n+]1[O-] | 1 ± 0.079
39 | O=c1[nH]c(=O)n(C2CC(O)C(CO)O2)cc1F (stereo not given) | 0.948 ± 0.082
40 | Cn1nnnc1SCC1=C(C(=O)[O-])N2C(=O)C(NC(=O)C(O)c3ccccc3)C2SC1.[Na+] (stereo not given) | 1.091 ± 0.0095
